Source: PubChem BioAssay AID1347137 (National Center for Advancing Translational Sciences (NCATS), 2019)
The list shows a part of the results. Records with an inconclusive call do not appear. A number with no mark means an inactive call. Active and inactive are the calls of the source. The call rests on the fitted dose curve; in most records, active means well fitted inhibition curve with a large enough effect; inconclusive means small, poorly fitted or top-dose-only effect; inactive means no such curve, though single readings can be large or run the other way.

Assay: qHTS of pediatric cancer cell lines to identify multiple opportunities for drug repurposing: Orthogonal 3D viability screen for Daoy cells
Conditions: Daoy 3D spheroid viability, PI/Hoechst imaging, 72 h; series mostly up to 30.7 µM; activity change, negative = viability loss: at the top concentration
Excerpt: Drug repurposing or repositioning has been offered as a strategy for drug development in oncology programs. This approach has special potential for childhood cancers and other rare or orphan diseases, where the expected return on new drug development has been a disincentive to pharmaceuticals. […] In this project we exploit the poly-pharmacology of drugs to discover new indications via phenotypic screening of a panel of 19 well-characterized cell lines derived from solid tumors seen in children and adolescents. The goal is to identify approved drugs with previously unrecognized anticancer properties that has the potential to reveal new mechanisms and biological processes involved in carcinogenesis or drug resistance. We employed a titration-based paradigm (quantitative high-throughput screening or qHTS), where all compounds were tested at multiple concentrations for their effect on cell viability. Concentration-response curves (CRCs) were derived directly from the primary screen, and both potency and efficacy values were used to identify compounds with robust bioactivity profiles. […] These two assays will be use to validate active compounds and assess the correlation of compound's potency in 2D vs 3D cultures on selected cell lines. Assay Submitter: Nathalia J. Martinez, National Center for Advancing Translational Sciences, National Institutes of Health, Rockville, MD, USA; email: natalia.martinez@nih.gov Shen, M et al. Quantitative high-throughput phenotypic screening of pediatric cancer cell lines identifies multiple opportunities for drug repurposing. Oncotarget 2017 Dec 19;9(4):4758-4772. PMID 29435139.
The cells were obtained from University of North Carolina (UNC), Pediatric Preclinical Testing Program (PPT), and Coriell Institute (CI). qHTS viability in 3D culture: Cells were assayed in phenol red-free growth media at a density of 1,000 cells/well, with the exception of Daoy, and SH-N-SH which were assayed at 1,500 cells/ well. Thirty muL of cells were dispensed into 384-well, ULA, round bottom plates (Corning) using a Multidrop dispenser. […] Spheroid viability was first determined by high-content imaging using Hoechst 33342 and Propidium Iodide (PI, ThermoFisher Scientific), followed by addition of CellTiter-Glo 3D (Promega). […] Plates were incubated for 30 min at RT on a VWR microplate shaker (300 rpm) and analyzed for luminescence intensity using a ViewLux High-throughput CCD imager equipped with clear filters. […] The data were exported to Excel, and the average fluorescent intensities were used to calculate the ratio of PI over Hoechst, which was used to quantify viability. […]
In the case of `C=C1C(=CC=C2CCC[C@]3(C)[C@@H]([C@H](C)C=C[C@H](C)C(C)C)CC[C@@H]23)C[C@@H](O)C[C@@H]1O`, the “activity change, negative = viability loss” value is reported as 54.7%.
For `CC(NCc1ccc2c(c1)nc(NC(=O)c1ccc(-c3cn[nH]c3)s1)n2CC(C)(C)O)C(C)(C)C` (centres undefined), the Potency was 511 nM (active).
In the case of `CC[C@H]1CN2CCc3cc(OC)c(OC)cc3[C@@H]2C[C@@H]1C[C@H]1NCCc2cc(OC)c(OC)cc21`, the Potency is reported as 406 nM (active).
For `CC1(C)O[C@@H]2C[C@@H]3[C@H]4C[C@@H](F)C5=CC(=O)C=C[C@]5(C)[C@@]4(F)[C@@H](O)C[C@]3(C)[C@]2(C(=O)CO)O1`, the Potency was 3620 nM (active).
